tim23-1 inh: growth inhibitors of tim23-1 mutant yeast, primary screen, luminescence, uHTS; S. cerevisiae tim23-1 growth, BacTiter-Glo luminescence, 24 h; inhibition, % at 20 µM; hit rate 1.3% among 330,000; AID 463212, 2010;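 active = growth inhibition of the mutant yeast at or above 50%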;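 note: temperature-sensitive mutant grown at 25 °C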
TIM10 inh: growth inhibitors of isogenic TIM10 control yeast, primary screen, counter-screen for tim10-1 yeast inhibitor project, luminescence, uHTS | S. cerevisiae TIM10 strain growth, BacTiter-Glo luminescence, 24 h | inhibition, % at 10 µM | hit rate 1.4% among 330,000 | AID 463195, 2010;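 active = inhibition of 40% or more at the single tested concentration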;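 note: wild-type TIM10 isogenic control strain grown at permissive 25 °C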
SKKanGAS inh: S. pyogenes SKKanGAS growth inhibitors in kanamycin, primary screen, streptokinase expression inhibitor project, SKKanGAS strain, BacTiter-Glo luminescence | 6 h | inhibition, % at 7.5 µM | hit rate 1.3% among 300,000 | AID 1662, 2009;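 active = mean replicate score, as percent of positive control median, at least 50; inconclusive = mean below 50 but one replicate at or above 50; inactive = mean and every replicate below 50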;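 note: strain carries kanamycin resistance gene driven by streptokinase promoter and grows in 40 µg/ml kanamycin; loss of luminescence reflects streptokinase promoter inhibition or plain growth inhibition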
NALP1 inh: NALP1 inflammasome inhibitors in reconstituted yeast, colorimetric, S. cerevisiae, triplicate retest | S. cerevisiae NALP1/ASC/caspase-1 growth, X-gal OD620, 72 h | inhibition, % at 10 µM | hit rate 0.61% among 280,000 | AID 2071, 2009; in the data active = inhibition mostly above about 24%, no sharp cut-off; inactive = mostly below about 32%
PfHsp90 yeast 2: growth inhibition of PfHsp90-expressing yeast, primary screen, antimalarial PfHsp90 inhibitor project, S. cerevisiae, BacTiter-Glo luminescence, single point, set 2; inhibition, % at 9.4 µM; BacTiter-Glo ATP, 48 h; yeast lacking PDR1 and PDR3 efflux regulators; hit rate 0.32% among 310,000;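 active = every replicate shows inhibition above about 80%, whatever the replicate mean, limit read from the data; inconclusive = mean inhibition reaches the set limit but some replicate falls short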
tim10-1 inh: growth inhibitors of tim10-1 mutant yeast, primary screen, luminescence, uHTS; hit rate 2.2% among 330,000; inhibition, % at 20 µM; S. cerevisiae tim10-1 ts strain growth, BacTiter-Glo, 24 h;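 active = inhibition of at least 40%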;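 note: mutant grown at 25 °C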
tim23-1 conf: tim23-1 mutant yeast growth inhibitors, confirmation, luminescence, single concentration; AID 463218, 2010; S. cerevisiae tim23-1 growth, BacTiter-Glo luminescence, 24 h; inhibition, % at 20 µM; hit rate 83% among 4,400; shares compounds with tim23-1 inh;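 active = inhibition above about 39% in either of two replicate wells at 20 µM, limit read from the data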;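 note: temperature-sensitive tim23-1 mutant grown at 25 °C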
Hits are given with their value; n = inactive; u = inconclusive; x = no result given. Most compounds without a hit are left out; they make up all but 4.8% or so of the library.

SMILES	tim23-1 inh	TIM10 inh	SKKanGAS inh	NALP1 inh	PfHsp90 yeast 2	tim10-1 inh	tim23-1 conf
C[C@@H]1C(c2cccc(Cl)c2)=NN(c2ccc(Br)cc2)[C@H]1C(=O)N1CCOC1=O	52	n	x	x	n	n	38
Cc1c(NCc2cc(Cl)cc(Cl)c2O)c(=O)n(-c2ccccc2)n1C	55	n	85	n	n	n	n
O=C(Nc1ccc2c(c1)oc1ccccc12)c1ccc(Br)o1	52	n	n	n	n	n	n
Cc1ccc(C(=O)/C=C/C(=O)c2ccc(C)cc2)cc1	58	n	62	n	n	n	n
N#C/C(N)=C(/C#N)N=Cc1cccc(Cl)c1	52	n	n	x	n	n	52
O=C(C#Cc1ccccc1)NCc1ccccc1F	n	n	n	n	n	n	x
Cc1ccc(S(=O)(=O)N2C(=O)[C@@H]3Cc4ccccc4CN3C2=O)cc1	51.4	n	n	n	n	n	41.3
COc1ccc(-c2csc(Nc3cc(C)ccn3)n2)cc1OC	94	n	n	n	n	n	n
Cc1ccc(C(=O)NN2C(=O)C3C(C2=O)C2C=CC3C23CC3)cc1 (stereo unspecified)	n	n	n	n	n	n	x
CCOc1cc(/C=C2\C(=O)ON=C2C)ccc1OCc1ccccc1	51	n	n	n	n	n	41
CCC(C)Sc1cccc(-c2nc3cnccn3c2NC2CCCCC2)c1 (stereo unspecified)	n	n	x	x	n	n	41
C=CCNC(=O)CNS(=O)(=O)c1ccc(F)cc1	n	n	n	n	n	n	x
CCC1(c2ccccc2)NC(=O)N(CC(=O)N(CC(=O)Nc2ccccc2C(F)(F)F)Cc2ccco2)C1=O (stereo unspecified)	n	n	n	x	n	n	x
CCSc1nnc2ccc(-c3ccco3)nn12	n	n	n	n	n	n	x
COc1ccc(C2c3sc(=O)[nH]c3SCC2C(N)=O)cc1 (stereo unspecified)	n	n	n	n	n	n	x
CC1(C)CC(=O)C=C(NNC(=O)c2ccc(N)cc2)C1	n	n	n	n	n	n	x
C(=N\Nc1nc2ccccc2s1)/c1ccccn1	58	n	75	n	x	n	61
COc1ccc(CCC(=O)OCC(=O)NCc2ccccc2)cc1	n	n	x	x	n	n	x
Cc1cccn2c(=O)c(/C=C(\C#N)S(=O)(=O)c3ccccc3)c(Oc3ccc(Cl)cc3)nc12	50	n	n	n	n	n	n
COc1ccc(N=CC2=C(Nc3ccc(OC)cc3)c3c(C)nn(-c4ccccn4)c3CC2)cc1	51	n	x	x	x	n	52
CCOC(=O)c1c(C2COc3ccccc3O2)csc1NC(=O)c1ccccc1 (stereo unspecified)	n	n	n	n	n	n	x
Nc1ccc(Sc2cnn(-c3ccccc3)c(=O)c2Cl)cc1	50	n	n	n	n	n	n
CC(C)CN(C(=O)c1ccc(C(F)(F)F)cc1)c1c(N)n(CC(C)C)c(=O)[nH]c1=O	n	n	n	n	n	n	x
Oc1ccc2ccccc2c1C=NCc1ccccc1	65	n	n	n	n	n	60
Cc1ccc(C)c(Nc2nc(-c3cccnc3)cs2)c1	50.5	n	n	n	n	n	n
SMILES	tim23-1 inh	TIM10 inh	SKKanGAS inh	NALP1 inh	PfHsp90 yeast 2	tim10-1 inh	tim23-1 conf
c1cc(-c2cn(C[C@H]3CC[C@@H]([C@@H]4CC[C@H](Cn5cc(-c6ccsc6)nn5)O4)O3)nn2)cs1	n	n	n	n	n	n	x
O=C(Cc1cccc2ccccc12)NN1C(=O)/C(=C\c2cccnc2)SC1=S	n	n	n	x	n	n	x
Cc1cc(O)c(N=Cc2cc3c(cc2[N+](=O)[O-])OCO3)cc1C	n	n	n	x	n	n	x
CCCCNc1c(-c2ccc(OC)c(SC(C)CC)c2)nc2cc(C)ccn12 (stereo unspecified)	55	n	x	x	n	n	51
O=C(NC(c1ccccc1)c1cc(Cl)c2cccnc2c1O)c1cccnc1 (stereo unspecified)	70	n	94	n	x	n	80
Cc1cccc(/N=C/c2c(O)ccc3oc4c(c23)CCCC4)n1	70.1	n	n	n	n	n	74.5
Clc1ccc(OCCn2cnc3ccccc32)c(Cl)c1	54.1	n	n	n	n	n	n
O=C(CN1CCCCC1)Nc1nnc(-c2ccc([N+](=O)[O-])cc2)s1	91	n	n	n	n	n	n
COc1ccc(-c2nc3ccccc3[nH]2)cc1	63	n	n	n	n	n	57
Cc1ccc2nc(-c3ccc(NC(=S)NC4CC(C)(C)NC(C)(C)C4)cc3)sc2c1	70	n	58	n	n	n	67
CC1CC(C)CN(C(=O)COC(=O)c2ccc([N+](=O)[O-])o2)C1 (stereo unspecified)	n	n	x	x	n	n	x
O=C(Nc1cccc2cccnc12)c1ccccc1Cl	n	n	n	x	x	n	x
CCOC(=O)C1=CN(Cc2cccc(F)c2)S(=O)(=O)NC1c1ccc(Br)cc1F (stereo unspecified)	56	n	x	x	n	n	46
C[C@@H]1C(c2cccc(Cl)c2)=NN(c2ccccc2)[C@H]1C(=O)N1CCOC1=O	n	n	x	x	n	n	x
CC(C)OCCCn1c(=S)[nH]c2ncccc2c1=O	n	n	n	n	n	n	x
S=C(NCCSCc1c(Cl)cccc1Cl)Nc1ccccc1	50	n	x	n	x	n	51
Cc1cc(C)cc(NC(=S)NCC2CCCO2)c1 (stereo unspecified)	n	n	n	n	n	n	x
Nc1nc2ccccc2n1/N=C/c1ccc(-c2ccccc2)o1	55	n	u	n	n	n	n
O=C(N/N=C/c1ccc(Cl)cc1)c1cc(-c2cccnc2)nc2ccccc12	n	n	n	n	n	n	x
CCc1ccc(OCCNc2cc(N3CCNC(C)C3)ccc2[N+](=O)[O-])cc1 (stereo unspecified)	57	n	x	x	n	n	59
O=c1c2cn[nH]c2nc(SCc2c(F)cccc2F)n1-c1ccc(Cl)cc1	51.7	n	59.0	n	n	n	54.0
COc1ccc(/C=N\n2nnc3ccccc32)cc1	n	n	n	n	n	n	x
CCOC(=O)C(C)Sc1nc(=O)n2cc(C)ccc2n1 (stereo unspecified)	n	n	n	n	n	n	x

Screening data from PubChem.
